The record followed here is PubChem BioAssay.

Broadly, the inhibition is the change of the read-out against control, counted positive when it falls.

Assay [1] can be described thus: blockers of polyQ-driven CASP3 activation – cell-based (AID 1583). To be noted: polyglutamine-induced caspase-3 activation, cell assay; stronger effect = higher value;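 tested at 10 µM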.
Assay [2] can be described thus: yeast 75Q aggregation reduction – 75Q-TubU reporter (AID 1593). The following applies: Yeast 75Q polyglutamine aggregation reporter.
Assay [3] in a line: restoration of touch response, mutant HTT neurons – whole organism, C. elegans mechanosensory neurons, N-terminal huntingtin (AID 1599). The following applies: C. elegans polyQ-huntingtin mechanosensory neurons, stronger effect = higher value.
The nature of assay [4]: blockers of cytochrome c efflux from mitochondria – biochemical, purified mitochondria (AID 1603).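 Also: mouse liver mitochondria challenged with calcium chloride; signal normalized to the plate average as 100%.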 To be noted: stronger effect = lower value.
A short description of assay [5]: polyglutamine aggregate formation blockers (AID 1604). The following applies: polyglutamine-induced protein aggregation inhibition assay; stronger effect = higher value; tested at 2.5 µM.
Assay [6] can be described thus: glutamate transport activators, MN-1 cells, MN-1 cell line (AID 1612).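 Also: tested at 1 µM final; 0% = mean of DMSO vehicle wells on each plate; positive means more glutamate uptake than control and negative means less.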 The following applies: MN-1 motor neuron cells, stronger effect = higher value.
Assay [7] in a line: 75Q-TubH aggregate inhibition, S. cerevisiae, yeast (AID 1616). The following applies: S. cerevisiae 75Q-TubH polyglutamine aggregation suppression; stronger effect = higher value.
The test system of assay [8] is Neuropilin-2 / VEGF-C interaction (human). The assay can be described thus: small molecules blocking Neuropilin-2/VEGF-C interaction – biochemical, microplate binding format, z-score (AID 743281; call rule not given here). To be noted: microplate NRP2/VEGF-C binding assay; stronger effect = lower value.
The nature of assay [9]: modulation of C. elegans fzo-1 (AID 1259413; call rule not given here;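 also: fzo-1 mutant C. elegans worms in liquid wells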). The following applies: C. elegans fzo-1 modulator screen, mean read-out; stronger effect = higher value.
A short description of assay [10]: galactose survival enhancers in mitochondrial complex I cybrids – cell-based, galactose medium, ATP luminescence, primary screen (AID 1645843;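 active = z-score of at least 1.8 in each of two replicates, scored against plate mean and spread of sample wells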;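 also: positive z means more ATP and so rescue of galactose-driven cybrid death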). The following applies: complex I mutant cybrid cells, 72 h, stronger effect = higher value.
Assay [11] has as its system F380Y/beta2Delta. The assay can be described thus: BK channel mutant inhibitors and activators – cell-based, U2OS BacMam, thallium flux, beta subunits, selectivity assay, profiling panel (AID 1259406).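 Also: initial slope of Thallos dye fluorescence rise after thallium is added; log ratio against the mean of 0.3% DMSO vehicle wells on the same plate.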 To be noted: U2OS BacMam BK variants, at 30 µM.
Assay [12] concerns the target Calcium-activated potassium channel subunit alpha-1 (Homo sapiens) + Leucine-rich repeat-containing protein 26 (Homo sapiens) (UniProt Q12791+Q2I0M4). The assay is described as above. To be noted: U2OS BacMam BK variants, F380Y/Slo1WT/gamma1, at 30 µM.
Assay [13] concerns R275C. The description is as above. The following applies: U2OS BacMam BK variants, at 30 µM.
For assay [14], the system named is R275C/beta1. The assay is described as above. To be noted: U2OS BacMam BK variants, at 30 µM.
For assay [15], the system named is R275C/beta2Delta. Described as above. To be noted: U2OS BacMam BK variants, at 30 µM.
Assay [16] in a line: compounds altering viability of human ES cells (AID 493140; call rule not given here;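 also: cells exposed to compounds for four days before counting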). To be noted: human embryonic stem cell survival screen; stronger effect = higher value.
The subject of assay [17] is F380Y/beta1. The assay can be described thus: BK channel mutant inhibitors and activators – cell-based, U2OS BacMam, thallium flux, beta subunits, selectivity assay, profiling panel (AID 1259406).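 Also: initial slope of Thallos dye fluorescence rise after thallium is added; log ratio against the mean of 0.3% DMSO vehicle wells on the same plate.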 To be noted: U2OS BacMam BK variants, at 30 µM.
Assay [18] has as its system F380Y/beta4. Described as above. The following applies: U2OS BacMam BK variants, at 30 µM.
The test system of assay [19] is R275C/beta4. Described as above. To be noted: U2OS BacMam BK variants, at 30 µM.
The test system of assay [20] is R275C/Slo1WT/beta2. The assay is described as above. To be noted: U2OS BacMam BK variants, at 30 µM.

Each structure is given as a SMILES string. Values joined by “and” are separate entries in the source; they are usually repeats but may differ in a detail not shown here. Equal entries are not always repeated. For some of these results: Results with a measured potency or affinity are listed apart. Where a structure was tested more than once in an assay, its records may differ in their call. Active and inactive are the calls of the source.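 The calls were made as follows, unless noted: active = thallium flux through the channel raised or lowered by more than 3 SD from vehicle-only wells, actives on both sides; inactive = the rest.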

Calcium-activated potassium channel subunit alpha-1 (Homo sapiens) + Leucine-rich repeat-containing protein 26 (Homo sapiens), sequence (Q2I0M4 whole entry, looked up, one chain of several): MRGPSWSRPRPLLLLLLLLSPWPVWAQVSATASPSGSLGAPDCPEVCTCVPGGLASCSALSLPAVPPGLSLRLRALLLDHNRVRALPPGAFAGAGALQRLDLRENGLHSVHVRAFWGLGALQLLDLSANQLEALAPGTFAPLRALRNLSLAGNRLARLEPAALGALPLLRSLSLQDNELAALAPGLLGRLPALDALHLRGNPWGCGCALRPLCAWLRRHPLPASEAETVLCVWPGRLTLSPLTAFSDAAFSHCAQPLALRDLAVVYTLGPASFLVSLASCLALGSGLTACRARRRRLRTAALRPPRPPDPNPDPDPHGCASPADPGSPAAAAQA

Consider `CN(C)CCN(Cc1ccccc1)c1ccccn1`, for which the inhibition in [1] worked out at 16.8%. Besides, the score in assay [2] was found to be 1.31. Further, in [3], the rescue above control turned out to be 2.67. Moreover, in assay [4], the cytochrome c release ratio is 1.13. The compound further came in with an inhibition of aggregation in [5] of 79.6%. In assay [6], the glutamate uptake change is -25.1%. In [7], the aggregation suppression score came to 1.09. The values for the z-score in assay [8] and in [10] were -0.192 (inactive) and 0.73 (inactive), respectively. The mean signal in assay [9] was 272 (inactive). In addition, the log fold change Tl+ flux is -0.027 (inactive) in assay [11]; 0.0226 (inactive) in assay [12]; 0.027 (inactive) in assay [13]; 0.0111 (inactive) in [14]; -0.0395 (inactive) in assay [15].
In the case of `C#C[C@]1(O)CC[C@H]2[C@@H]3CCC4=Cc5oncc5C[C@]4(C)[C@H]3CC[C@@]21C`, the survival in assay [16] is 10.4 (inactive). Further, in assay [10], the z-score is -1.4 (inactive) and -1.46 (inactive). Moreover, the log fold change Tl+ flux in assay [17] was 0.032 (inactive); in assay [11] it was -0.066 (inactive); in assay [18], -0.0261 (inactive); in assay [12], 0.00932 (inactive); in assay [13], 0.0195 (inactive); in assay [14], 0.048 (inactive). In addition, the log fold change Tl+ flux is -0.00872 (inactive) in assay [15], 0.0847 (inactive) in [19] and -0.016 (inactive) in [20].
With `OCCN(CCO)c1nc(N2CCCCC2)c2nc(N(CCO)CCO)nc(N3CCCCC3)c2n1`, in assay [1], the inhibition is -102%. This compound had a score in assay [2] of 1.27. The same compound came in with a rescue above control in assay [3] of 18.2. In [4], the cytochrome c release ratio was determined as 1.1. The compound also returned an inhibition of aggregation in assay [5] of 79.2%. Moreover, in [6], the glutamate uptake change came to 32%. In addition, in [7], the aggregation suppression score amounted to 1.33. Also, in assay [16], the survival is 34.4 (inactive). In addition, the mean signal in assay [9] is 298 (inactive).
Regarding `CCCCc1oc2ccccc2c1C(=O)c1cc(I)c(OCCN(CC)CC)c(I)c1`, the inhibition in assay [1] was found to be 18.6%. This compound returned a score in [2] of -1.49. Besides, the rescue above control in assay [3] was found to be 0.17. Besides, in assay [4], the cytochrome c release ratio amounted to 0.79. For the same compound, in [5], the inhibition of aggregation came to 28.8%. The glutamate uptake change in [6] amounted to 11.2%. The aggregation suppression score in assay [7] is -0.303. In addition, in [16], the survival was 3.5 (inactive). The z-score in [8] is -0.442 (inactive); in assay [10] it was -1.52 (inactive) and -1.44 (inactive) and -1.87 (inactive). Further, the mean signal in assay [9] is 244 (inactive).
With `CC(=O)OCC(=O)[C@@]1(O)CC[C@H]2[C@@H]3CCC4=CC(=O)CC[C@]4(C)[C@H]3C(=O)C[C@@]21C`, the z-score in assay [10] is 0.82 (inactive) and 2.46 (active). Further, the log fold change Tl+ flux is 0.0066 (inactive) in assay [17]; -0.0255 (inactive) in assay [11]; -0.0455 (inactive) in assay [18]; -0.0083 (inactive) in assay [12]; 0.0275 (inactive) in assay [13]; -0.0466 (inactive) in [14]. For the same compound, the log fold change Tl+ flux is -0.00407 (inactive) in assay [15], -0.00976 (inactive) in assay [19] and 0.0162 (inactive) in assay [20].
As for `CC(=O)OCC(=O)[C@@]1(O)CC[C@H]2[C@@H]3CCC4=CC(=O)C=C[C@]4(C)[C@H]3[C@@H](O)C[C@@]21C`, the z-score in assay [10] is 0.085 (inactive). For the same compound, the log fold change Tl+ flux was 0.0202 (inactive) in [17]; -0.0297 (inactive) in [11]; 0.0608 (inactive) in [18]; 0.072 (inactive) in assay [12]; -0.0254 (inactive) in assay [13]; 0.0604 (inactive) in assay [14]. Further, the values for the log fold change Tl+ flux in [15], in assay [19] and in assay [20] were 0.0146 (inactive), 0.0243 (inactive) and 0.0458 (inactive), respectively.
For `CCN(CC)C(=S)SSC(=S)N(CC)CC`, in [16], the survival was 16.9 (inactive). For the same compound, the z-score is -0.138 (inactive) in [8]; -1.35 (inactive) and -1.44 (inactive) and -2.44 (inactive) in assay [10]. Besides, the mean signal in [9] was 249 (inactive). The log fold change Tl+ flux in assay [11] was 0.0251 (inactive); in assay [12], 0.093 (active); in assay [13] it was 0.00507 (inactive); in assay [14] it was 0.145 (active); in [15] it was 0.0247 (inactive).
Turning to `CCN(CC)CC(=O)Nc1c(C)cccc1C`, the inhibition in assay [1] was -3.43%. The score in assay [2] stood at 1.56. In assay [3], this compound had a rescue above control of -0.5. In addition, the cytochrome c release ratio in assay [4] stood at 1.13. In assay [5], this compound came in with an inhibition of aggregation of 87%. The glutamate uptake change in assay [6] was found to be 0.81%. This compound came in with an aggregation suppression score in assay [7] of 1.18. The survival in assay [16] was 23.2 (inactive). Besides, the z-score was 1.47 (inactive) in assay [8]; 0.01 (inactive) and 0.715 (inactive) and 0.48 (inactive) in assay [10]. Further, in assay [9], the mean signal is 257 (inactive). The log fold change Tl+ flux was -0.0588 (inactive) in assay [11]; 0.0193 (inactive) in assay [12]; -0.00245 (inactive) in assay [13]; -0.022 (inactive) in assay [14]; 0.00392 (inactive) in assay [15].
Consider `CC(=O)S[C@@H]1CC2=CC(=O)CC[C@]2(C)[C@H]2CC[C@@]3(C)[C@@H](CC[C@@]34CCC(=O)O4)[C@H]12`, for which the survival in assay [16] is 17.9 (inactive). Further, the z-score in assay [10] was -0.25 (inactive) and 0.65 (inactive). The log fold change Tl+ flux in assay [17] is 0.0461 (inactive); in assay [11], -0.0301 (inactive); in [18] it was -0.0243 (inactive); in assay [12], 0.0238 (inactive); in [13] it was 0.0437 (inactive); in assay [14], 0.0449 (inactive). The figures for the log fold change Tl+ flux in assay [15], in assay [19] and in [20] were 0.0485 (inactive), 0.0567 (inactive) and 0.0564 (inactive), respectively.
`CCOC(=O)N1CCC(=C2c3ccc(Cl)cc3CCc3cccnc32)CC1`: the inhibition in assay [1] was found to be 15.4%. The compound also registered a score in assay [2] of 0.8. Moreover, in [3], the rescue above control is -2.91. In addition, in assay [4], the cytochrome c release ratio stood at 4.23. In assay [5], this compound returned an inhibition of aggregation of 56.9%. The glutamate uptake change in [6] was -2.42%. The same compound showed an aggregation suppression score in assay [7] of 0.519. For the same compound, the z-score in assay [8] is 0.735 (inactive). Also, the mean signal in [9] is 253 (inactive).
With `CCn1cc(C(=O)O)c(=O)c2cc(F)c(N3CCNCC3)cc21`, the inhibition in assay [1] was -2.25%. Besides, the score in assay [2] was 0.92. The compound also showed a rescue above control in assay [3] of 3.5. Besides, the cytochrome c release ratio in assay [4] was determined as 0.95. Besides, in assay [5], the inhibition of aggregation worked out at 52.4%. In [6], the glutamate uptake change is -6.97%. Besides, the aggregation suppression score in [7] came out at 1.19. Moreover, the survival in assay [16] is 20.2 (inactive). In addition, the mean signal in assay [9] is 207 (inactive). Moreover, the z-score in assay [10] was 0.67 (inactive).
